Measured values from PubChem BioAssay AID493214 (National Center for Advancing Translational Sciences (NCATS), 2011).
Calls of active or inactive are those of the source. Calls come from the whole dose curve; as a rule, active = well fitted inhibition curve with a large enough effect; inactive = no such curve, though single readings can be large or run the other way.

target: 4'-phosphopantetheinyl transferase ffp (Bacillus subtilis) (UniProt Q9F4F7); experiment: Inhibitos of Bacillus subtilis Sfp phosphopantetheinyl transferase (PPTase): Dry Powder Followup; details: purified Sfp PPTase enzyme assay, dry powder retest
Sequence (Q9F4F7 whole entry, looked up): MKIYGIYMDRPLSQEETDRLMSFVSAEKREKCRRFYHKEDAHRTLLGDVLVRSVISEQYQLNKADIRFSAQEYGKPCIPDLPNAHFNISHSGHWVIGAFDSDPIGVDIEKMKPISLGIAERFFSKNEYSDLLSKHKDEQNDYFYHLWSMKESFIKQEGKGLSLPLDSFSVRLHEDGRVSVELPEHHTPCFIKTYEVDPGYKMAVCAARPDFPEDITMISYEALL
Excerpt: The covalent attachment of a phosphopantetheinyl (4'-PP) arm to a variety of synthases and other proteins is a key posttranslational protein modification. The 4'-PP is installed on the proteins post-translationally from coenzyme A (CoA) on a conserved serine residue by action of phosphopantetheinyl transferase (PPTase) enzymes. Phosphopantetheinylation is essential for synthase activity, and removal of the PPTase gene precludes natural product synthesis in microorganisms, or in the case of fatty acid biosynthesis, renders the organism unviable. PPTase enzymes belong to a distinct structural superfamily. Within bacteria, these enzymes are grouped into two classes based upon primary structure, the AcpS-Type and Sfp-Type PPTases.
Sfp-type PPTases, corresponding to an activator of surfactin production in Bacillus subtilis, are responsible for modifying type I polyketide and nonribosomal peptide synthases of prokaryotes. Sfp-type PPTases are responsible for the activation of a variety of pathogen-associated virulence factors. Among these compounds are toxins such as mycolactone from Mycobacterium ulcerans, siderophores such as vibriobactin from Vibrio cholerae or mycobactin from Mycobacterium tuberculosis, as well as the mycolic acids which form the waxy cell wall of Mycobacteria. The biosyntheses of these natural products are considered attractive targets for drug design.
In search of small molecule Sfp-PPTase inhibitors, a fluorescence quenching assay was developed for detection of Bacillus subtilis Sfp-PPTase enzymatic activity in a miniaturized high-throughput format. The consensus ybbr acceptor peptide DALEFIASKLA was N-terminally labeled with Black Hole Quencher-2 (BHQ-2) and used in combination with rhodamine-labeled coenzyme A as a co-substrate.
Inhibition of Sfp-PPTase was detected by recording the fluorescence intensity change over a 30-minute reaction period at a 525 nm excitation and 598 nm emission. Reagents were supplied by Michael Burkart and Timothy Foley, University of California at San Diego.
This assay is a followup of dry powder purchasing, QC'ing of samples and retesting in the primary screening protocol.
Assay Buffer: 50 mM Hepes-Na pH 7.6, 10 mM MgCl2, 0.01% Nonidet P-40, and 0.01% BSA.
3 uL of Sfp-PPTase enzyme (final concentration 15 nM) and 1 uL of substrate mixture (final concentration for rhodamine-CoA and BHQ-2-YbbR 5 uM and 12.5 uM, respectively) dispensed in columns 1, 2, 5 - 48. Columns 1 and 2 used to generate neutral control (uninhibited reaction)
Three uL of reagents, consisting of buffer (in columns 3 and 4 as negative control) and Sfp-PPTase (in columns 1, 2, 5 - 48) were dispensed into 1,536-well Greiner black solid bottom plate. Compounds (23 nL) were transferred via Kalypsys pintool equipped with 1,536-pin array. The plate was incubated for 15 min at room temperature, followed by the addition of 1 uL substrate to start the reaction. The plate was then centrifuged at 1000 rpm for 15 seconds, and the fluorescence intensity recorded on a ViewLux High-throughput CCD imager (Perkin-Elmer) using standard BODIPY optics (525 nm excitation and 598 nm emission). The plate was then incubated for 30 minutes, and a second read on the ViewLux was performed. The fluorescence intensity difference over the 30-minute period was used to calculate the respective reaction rate for each well.

Potency, active:
CCOC(=O)c1nc(NCc2ccccc2)sc1C 16.7 µM
COC(=O)Nc1sc2c(c1C(N)=O)CCC(C)C2 (centres undefined) 26.4 µM
O=C(/C=C/c1ccccc1)Nc1cccc(S(=O)(=O)Nc2ccccc2F)c1 0.527 µM
Cc1ccc(C2=CSC(NC(=O)CSc3nncn3C)=NN2)cc1 21 µM
CCOC(=O)c1c(-c2ccc(C)o2)csc1NC(=O)CSc1nnnn1-c1ccccc1 2.35 µM
C(/Cc1ccccc1)=C1\Nn2c(Cn3cnc4ccccc43)nnc2S1 21 µM
O=C(CSc1ccccc1)Nc1nnc(COc2ccc(Cl)cc2)s1 6.63 µM
O=C(Nc1nnc(COc2ccc(Cl)cc2)s1)c1cccs1 18.7 µM
O=C(CSc1ncnc2sc3c(c12)CCCCC3)NCc1ccco1 23.5 µM
CCOC(=O)c1c(NC(=O)c2ccccc2Cl)sc2c1CCc1ccccc1-2 2.64 µM
CCC(C)(C)n1nnnc1C(c1ccc(O)c(OC)c1)N1CCc2ccccc2C1 (centres undefined) 21 µM
FC(F)(F)C1CCCN(c2nsc3ccccc23)C1 (centres undefined) 2.35 µM
COc1ccc(OC)c(Nc2nc(=O)c3cccnc3s2)c1 13.2 µM
O=C(Nc1nnc(COc2ccc(Cl)cc2)s1)c1ccco1 14.8 µM
Clc1ccccc1-c1nnc2n1N/C(=C/Cc1ccccc1)S2 2.96 µM
CCc1c(C)sc(NC(=O)C2CCCCC2C(=O)O)c1C(N)=O (centres undefined) 2.35 µM
O=C(CSc1nc2scc(-c3ccco3)c2c(=O)n1-c1ccccc1)NCC1CCCO1 (centres undefined) 3.32 µM
CCOC(=O)c1c(C)[nH]c(C2=CSC(=NC3CC3)NN2)c1C 18.7 µM
CN(C)c1ccc(C(=S)N2CCN(Cc3ccccc3)CC2)cc1 5.27 µM
C(=C1\Nn2c(COc3ccccc3)nnc2S1)/c1ccccc1 5.27 µM
CCOC(=O)c1cc(-c2ccccc2)sc1NC(=O)c1ccc(OC)cc1 23.5 µM
COC(=O)c1c(NC(=O)COC(=O)c2ccc(Cl)cc2[N+](=O)[O-])sc2c1CCCCC2 37.3 µM
CCOC(=O)c1c(-c2ccc(OC)cc2)csc1NC(=O)C1CCCO1 (centres undefined) 14.8 µM
Cc1ccnc(NC(=S)N2CCN(c3cccc(C(F)(F)F)c3)CC2)c1 14.8 µM
COC(=O)c1sc(NC(=O)c2cc(-c3ccccc3)nc3ccccc23)c(C#N)c1C 5.91 µM
CCN1CCN(C(=S)c2ccc(O)cc2)CC1 2.35 µM
c1csc(-c2nn3c(C4COc5ccccc5O4)nnc3s2)c1 (centres undefined) 21 µM
S=C(Nc1ccccn1)c1ccccn1 26.4 µM
O=C(CN1C(=O)CC(c2ccco2)Sc2ccccc21)Nc1ccccc1F (centres undefined) 26.4 µM
CC(C)(C)Cc1nnc(NC(=O)CSc2ccccc2)s1 5.91 µM
CNC(=O)c1c(N)sc2c1CCCCC2 8.35 µM
Cc1nc(SCC(=O)c2ccc(F)cc2)n[nH]1 83.5 µM
Nc1c(C(=O)Nc2ccccc2F)sc2nc(-c3ccco3)ccc12 10.5 µM
O=C(Nc1ccc(F)cc1)C1=CC(=O)N2CCN=C2S1 11.8 µM
